In the library only some 1.2% were active in any assay of this set; here they are far more common.
PglD inh = PglD (C. jejuni) enzyme inhibition; inhibition, % at 12.5 µM; purified PglD enzyme, DTNB colorimetric CoA detection; 360,000 tested, 0.098% active; in the data active = inhibition above about 16%, passing the limit was not always enough
C2C12 statin = suppression of simvastatin myotoxicity | C2C12 myotubes + simvastatin, ATP luminescence, 48 h; scaled: DMSO 0, geranylgeraniol control 100 | rescue of ATP level, % at 7.49 µM | 330,000 tested, 0.78% active | AID 602340;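 active = mean ATP rescue above about 67%, or every replicate alone reaching that limit, limit read from the data, passing the limit was not always enough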;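 note: myotubes were challenged with 10 µM simvastatin during compound exposure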
miR122 inh = miR-122 inhibition in Huh7 cells; Huh7 miR-122 Renilla luciferase sensor, 48 h; neutral wells = 0, positive control = 100; activation (reporter increase), % at 12.5 µM; 340,000 tested, 0.3% active; AID 602342;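 active = mean replicate activation score at least 90 and every replicate individually at or above 90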;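 note: higher luciferase means less miR-122 activity so hits act as miR-122 inhibitors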
NSD2 HMT inh = inhibitors of human histone methyltransferase NSD2; 310,000 tested, 0.54% active; inhibition, % at 12.5 µM; NSD2 peptide methylation, AlphaScreen, 120 min; O96028; in the data active = inhibition above about 50%
PglD confirm = blocks Campylobacter jejuni PglD acetyltransferase activity; shares compounds with PglD inh; Purified C. jejuni PglD, DTNB absorbance 412 nm; inhibition, % at 20 µM; 320 tested, under 10 active;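 active = mean inhibition across replicates of at least 20% with every single replicate also at 20% or more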;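 note: initial rate of CoA release by acetyl transfer from AcCoA to the UDP-4-amino sugar; 0% = median of neutral control wells and 100% = median of positive control wells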
An asterisk follows results filed as active; · = no result shown; [ ] = another dose, or the depositor's remark.

SMILES	PglD inh	C2C12 statin	miR122 inh	NSD2 HMT inh	PglD confirm
COc1ccc2c(c1)C(=O)c1ccccc1CO2	40*	·	-8	1	2
Fc1ccccc1NC(=S)NCCc1ccc(Cl)cc1	0	16	7	-2	·
O=C(O)c1ccc(-n2c(-c3cc(-c4ccco4)[nH]n3)n[nH]c2=S)cc1	-4	8	-2	2	·
C[C@H]1CN([C@@H](C)CO)C(=O)CCCn2cc(nn2)CO[C@H]1CN(C)Cc1ccncc1	1	-4	5[16.7 µM]	·	·
CCOc1ccccc1NC(=S)N1CCC(c2nc3ccccc3o2)CC1	21*	·	-2	1	-1
CCNC(=O)C1CCCN(C(=O)c2ccccc2F)CC1 (configuration not stated)	-2	4	-3	1	·
COc1cccc2cc(-c3nnc(-c4ccccc4)o3)c(=O)oc12	21*	-4	3	-3	4
Cc1cc2ncn(-c3ncccc3[N+](=O)[O-])c2cc1C	3	25	-9	7	·
Cc1noc(C)c1S(=O)(=O)N(C)C[C@H]1Oc2ccc(NS(=O)(=O)c3cn(C)cn3)cc2CC(=O)N([C@@H](C)CO)C[C@@H]1C	1	-26	16[16.7 µM]	·	·
COCC(=O)Nc1ccc2c(c1)[C@@H]1C[C@@H](CC(=O)NCc3ccc(Cl)cc3)O[C@@H](CO)[C@@H]1O2	4	13	0[16.7 µM]	·	·
Cc1cc(=O)[nH]c(SCC(=O)Nc2ccc(Br)cc2)c1C#N	21*	54	-5	3	3
COC(=O)CSc1nnc(-c2ccc(NS(=O)(=O)c3ccccc3)cc2)o1	-4	-1	-1	·	·
CC(=O)c1ccc(S(=O)(=O)N2Cc3ccccc3CC2C(=O)O)cc1 (configuration not stated)	25*	4	1	-31	0
O=C1CSCN1c1ccc(Cl)cc1	83*	9	0	-6	9
COc1ccc(C2CC(c3ccccc3)=NN2C(=O)COC(=O)/C=C/c2ccc(O)c(OC)c2)cc1 (configuration not stated)	34*	51	-8	·	7
C=C(C)Cn1c2ccc(NC(=O)NCc3ccccc3)cc2c(=O)n1C	20*	-2	7	-7	-7
COc1ccc(F)cc1S(=O)(=O)N1CCC(C(N)=O)CC1	22*	6	-4	·	-3
C[C@@H]1CN([C@@H](C)CO)C(=O)c2cc(C#CCN(C)C)cnc2O[C@H]1CN(C)Cc1cccc(C(=O)O)c1	2	-12	-8[16.7 µM]	·	·
CO[C@@H]1CN(C)C(=O)c2cc(NC(=O)c3cnccn3)ccc2OC[C@H](C)N(CCc2ccccc2)C[C@@H]1C	0	-16	·	·	·
O=c1cc(-c2ccccc2)oc2ccccc12	-3	20	-3	·	·
COCCCNC(=O)c1ccccc1Oc1ccccc1	-8	10	3	1	·
CC(C)(C)C(=O)C1=C(O)C(=O)N(Cc2ccccc2)C1c1ccccc1F (configuration not stated)	73*	-8	239*	0	-11
CN1C(=O)C(CC(=O)NC2CCCCC2)SC1=Nc1ccccc1 (configuration not stated)	54*	·	0	1	8
O=C(NNS(=O)(=O)c1ccc(Cl)cc1)c1sccc1-n1cccc1	25*	7	3	-3	6
C[C@H]1CN([C@@H](C)CO)C(=O)c2cc(NC(=O)C3CC3)ccc2O[C@@H]1CN(C)CC1CCCCC1	2	81*	5[16.7 µM]	·	·
CNC[C@@H]1Oc2c(NS(=O)(=O)c3c(C)noc3C)cccc2C(=O)N([C@H](C)CO)C[C@@H]1C	2	17	4[16.7 µM]	·	·
CCNC(=O)CC1C(=O)N(c2ccccc2)C(=O)N1Cc1ccc(OC)cc1 (configuration not stated)	33*	-16	-4	2	0
C[C@@H]1CN([C@H](C)CO)S(=O)(=O)c2ccc(-c3ccc(C(=O)N(C)C)cc3)cc2O[C@@H]1CN(C)C(=O)C1CCCCC1	3	-5	-9[16.7 µM]	·	·
O=C(OCC(=O)N1CCCC1)c1cnc(Cl)c(Cl)c1	25*	-5	5	1	-11
C[C@H](CO)N1C[C@H](C)[C@@H](CN(C)S(=O)(=O)c2ccc(Cl)cc2)Oc2ccc(NS(=O)(=O)c3ccc(Cl)cc3)cc2CC1=O	4	52	-6[16.7 µM]	·	·

Assay outcomes: PubChem BioAssay, Broad Institute
